D1 potentiator – Potentiators of Human D1 Dopamine Receptor: qHTS; D(1A) dopamine receptor (Homo sapiens), P21728; HEK293 TREx D1 cells, calcium flux, dopamine EC20 potentiation; potentiation, % at 10 µM; 360,000 tested, 0.036% active; in the data active means potentiation above about 30%
TRHR PAM – qHTS for Small Molecule Agonists and Allosteric Enhancers of Human TRH Receptor: Primary Screen for Enhancers; 360,000 tested, 0.66% active; enhancement, % at 2 µM; AID 493056, 2011; TRHR cells, fluo-8 calcium fluorescence, EC20 TRH enhancement; in the data active means enhancement above about 30%
Target sequence (P34981 whole entry, looked up): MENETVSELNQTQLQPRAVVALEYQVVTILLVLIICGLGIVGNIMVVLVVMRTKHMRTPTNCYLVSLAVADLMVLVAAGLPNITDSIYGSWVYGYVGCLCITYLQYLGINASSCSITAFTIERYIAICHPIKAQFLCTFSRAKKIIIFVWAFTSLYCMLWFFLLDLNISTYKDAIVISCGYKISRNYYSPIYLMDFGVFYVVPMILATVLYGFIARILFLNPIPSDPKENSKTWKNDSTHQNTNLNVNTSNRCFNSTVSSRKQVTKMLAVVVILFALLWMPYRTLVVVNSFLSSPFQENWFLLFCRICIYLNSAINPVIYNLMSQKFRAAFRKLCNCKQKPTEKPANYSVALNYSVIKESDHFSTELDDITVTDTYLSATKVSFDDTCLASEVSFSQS
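Enhancer read-out: after compound pinning and an initial kinetic agonist-mode read, an EC20 of TRH (10 nM final) was injected and fluo-8 calcium signal (Ex 480/Em 530) followed at 1 s/cycle for 100 cycles in TRHR-expressing cells.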
Epigenetic derep – Quantitative High-Throughput Screen for Regulators of Epigenetic Control | Potency, µM (top dose mostly 53.9 µM), hits mostly activators | 280,000 tested, 0.2% active | AID 1865, 2009 | murine LDR cells, GFP reporter derepression, 30 h; active means well fitted activation curve with a large enough effect; inconclusive means small, poorly fitted or top-dose-only effect; further: nearly all actives have a fitted effect of over 60% in size
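Readout is the number of GFP-expressing murine LDR cells, counted by cytometry following washing. Cells were treated with compound for 30 h at 37 C; the stably integrated CMV-GFP locus is normally silent.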
D1 ag – Allosteric Agonists of the Human D1 Dopamine Receptor: qHTS; HEK293 T-REx D1 cells, calcium flux, agonist mode; activation, % at 2 µM; 360,000 tested, 1% active
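Agonism was scored from calcium flux recorded over 180 s (1 read/s) after pintool compound addition, following a 10-cycle baseline. Cells were inducible force-coupled HEK293 TREx D1, plated overnight at 30 C and loaded with no-wash calcium dye.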
D1 antagonist – Antagonist of Human D 1 Dopamine Receptor: qHTS; HEK293 TREx D1 cells, calcium flux, dopamine EC80; active compounds read low; activity change, negative = inhibition, % at 10 µM; 360,000 tested, 3.2% active; D(1A) dopamine receptor (Homo sapiens), P21728; in the data active means activity change below about -30%
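Tetracycline-induced HEK293 T-REx cells with force-coupled D1 receptor were loaded with a no-wash calcium dye. Compound was added after a 10 s baseline and read kinetically for 180 s; EC80 dopamine was then added and calcium flux followed another 180 s.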
TRHR agonist – qHTS for Small Molecule Agonists and Allosteric Enhancers of Human TRH Receptor: Primary Screen for Agonists; TRHR cells, calcium flux fluo-8, FDSS agonist mode; activation, % at 2 µM; Thyrotropin-releasing hormone receptor (Homo sapiens), P34981; AID 493084, 2011; 360,000 tested, 0.18% active
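In this calcium-flux screen, cells bearing human TRHR are dye-loaded with fluo-8, baselined for 10 cycles, then exposed to library compounds; positive kinetic calcium responses during the agonist phase mark hits, with TRH as control.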
Of the large screens only hits and unclear results are named; the others gave an inactive call; ! = a repeat was not active. Only some compounds are listed: those with a hit (about 4.6% of all), similar ones and a draw of the others. Unless noted, no stated cut-off is given here; in the data, active means activation above about 30%; inactive means the rest.

CCOc1ccc(CNC(=O)C2=Cc3cc(Br)ccc3OC2)cc1OC	D1 antagonist -38
CCOc1ccc(NS(=O)(=O)c2ccc(C(=O)NCC3(N4CCCCC4)CCCCC3)cc2)cc1	D1 ag 31 (no result: Epigenetic derep)
CC(=O)Nc1ccc(NC(=O)C2CCCN2S(=O)(=O)c2cccc3nsnc23)cc1 (centres undefined)	none
CCN(CC)S(=O)(=O)c1cc(C(=O)OCC(=O)Nc2cccc(S(=O)(=O)N(C)C)c2)ccc1F	D1 antagonist -40
Cc1cc2c(s1)c1cnn(Cc3ccc(SC(F)(F)F)cc3)c(=O)c1n2C	none (no result: Epigenetic derep)
O=C(CSC1=Nc2ccccc2C2=NC(Cc3ccccc3)C(=O)N12)Nc1ccccc1F (centres undefined)	none
CCN1C(=O)/C(=C2/Sc3ccc(OC)cc3N2C)SC1=Nc1ccc(OC)cc1	none
Cc1ccc(-c2nnc(Nc3ccc(C(N)=O)cc3)c3ccccc23)cc1S(=O)(=O)N1CCCCC1	Epigenetic derep inconclusive
Cc1ccc(CN(Cc2ccco2)C(=O)COc2ccc(C(C)C)cc2)cc1	D1 ag 46, D1 antagonist -56
CCn1c(=O)c(-[n+]2ccccc2)c(O)c2ccccc21	D1 antagonist -35.4
COc1ccc(C)cc1NC(=O)C(=O)NCCc1csc(-c2ccc(C)cc2)n1	none
Cc1ccc(C)c(NC(=S)N2CCCC2)c1	D1 antagonist -65.4 (no result: Epigenetic derep)
COC(=O)c1sc(NC(=O)C2CCCO2)c(C(=O)OC)c1C (centres undefined)	TRHR PAM 32
CCC(=O)NC(c1cccc(C)c1)c1cc(Cl)c2cccnc2c1O (centres undefined)	none (no result: Epigenetic derep)
O=C(NCCNC(=O)c1cc(OCC(F)(F)F)ccc1OCC(F)(F)F)Nc1cccc(C(F)(F)F)c1	none
Cc1ccc(NC(=O)CN(C)S(=O)(=O)c2cccs2)cc1F	D1 antagonist -37.3
Cc1cccc(-c2noc(-c3cc(C(C)C)[nH]n3)n2)c1	D1 ag 42
CC(C)CNS(=O)(=O)c1ccc(OCC(=O)NCC2CCCO2)c(Cl)c1 (centres undefined)	D1 antagonist -35.7
COc1cc(OC)c2c(c1)C(=O)OC2OC (centres undefined)	TRHR PAM 36
CNC(=O)[C@H]1O[C@@H](n2cnc3c(NCc4ccc(N)cc4)ncnc32)[C@H](O)[C@H]1O	none (no result: D1 potentiator, TRHR PAM, D1 ag, D1 antagonist, TRHR agonist)
N#CC1=C(N)OC2=C(CCC/C2=C/c2ccoc2)C1c1ccoc1 (centres undefined)	none
Cc1cc2c(s1)c1cnn(Cc3cccc(C)c3F)c(=O)c1n2C	none (no result: Epigenetic derep)
CCCN1C(=O)C(Cc2nc3ccccc3c(=O)n2CC)c2cc(Br)ccc21 (centres undefined)	none
CCOC(=O)CSC1=N/C(=C\c2cccnc2)C(=O)N1c1ccc(OC)cc1	none
COc1ccc(S(N)(=O)=O)cc1C(=O)NCCCN1CCN(c2ccccc2OC)CC1	none
CCOc1cc(/C=C2\SC(=S)N(NC(=O)c3cccnc3)C2=O)ccc1O	none
COc1ccccc1CNC(=O)CN1N=C(c2ccccc2)CCC1=O	none
O=C(NNc1ccccn1)c1ccccc1CC[N+](=O)[O-]	D1 antagonist -44
O=C(NCCc1ccccc1F)C1CCCN1S(=O)(=O)c1ccc2ccccc2c1 (centres undefined)	D1 ag 41, D1 antagonist -53
CC(=O)COc1ccc2c(-c3cccc([N+](=O)[O-])c3)cc(=O)oc2c1	none
CCOC(=O)c1cc2c(C)n(-c3ccc(C)cc3)c(C)c2ccc1=O	D1 antagonist -58
CCC(C)NS(=O)(=O)c1ccc(NC(=O)c2ccc([N+](=O)[O-])cc2Cl)cc1 (centres undefined)	D1 antagonist -31
CCN(c1ccc(OC)cc1)S(=O)(=O)c1ccc(-c2ccc(=O)[nH]n2)o1	D1 antagonist -41.4 (no result: Epigenetic derep)
CC(C)=CCC/C(C)=C/CO/N=C1/[C@H]2O[C@@H]2[C@@H](O)[C@H]2[C@H]1CCn1c(=O)n(Cc3cc4c(cc3Cl)OCO4)c(=O)n12	none (no result: D1 potentiator, TRHR PAM, D1 ag, D1 antagonist, TRHR agonist)
COc1ccc(N2Cc3cccc(C(=O)Nc4ccc(F)cc4)c3C2=O)cc1	none
Cc1ccc(-c2nc3ccsc3c(=O)o2)cc1	D1 antagonist -87
O=C1C=CC2=C3c4cc(O)c(O)cc4CC3(O)COC2=C1O (centres undefined)	none (no result: D1 potentiator, TRHR PAM, D1 ag, D1 antagonist, TRHR agonist)
O=C(Oc1ccccc1)c1ccc(COC(=O)c2cnccn2)cc1	none
O=C(CCn1ccc2cc(S(=O)(=O)N3CCCC3)ccc21)NCc1cccc(F)c1	D1 antagonist -33!
CSc1nc(-c2ccc(Cl)cc2Cl)[nH]c(=O)c1C#N	none
CCOC(=O)c1c(C)[nH]c(C)c1S(=O)(=O)N1CCC(C(=O)Nc2ccc(F)cc2F)CC1	none
CC1(C)CC(=O)C(=Cc2cn(-c3ccccc3)nc2-c2ccc(Cl)cc2)C(=O)C1	D1 ag 59.5
Cc1ccc(OCC(=O)NCCNC(=O)c2cnccn2)cc1C	D1 ag 39.2 (no result: Epigenetic derep)
CCC1CCC(N2CCN(c3ccc(F)cc3)CC2)CC1 (centres undefined)	D1 antagonist -46 (no result: Epigenetic derep)
CCCSc1ncc(Cl)c(C(=O)Nc2sc3c(c2C(=O)NCC)CCCC3)n1	Epigenetic derep 4.47µM
CC(C)[C@H](NC(=O)OC(C)(C)C)[C@@H](O)CC(=O)OC(C)(C)C	none (no result: D1 potentiator, TRHR PAM, D1 ag, D1 antagonist, TRHR agonist)
Cc1c(NS(=O)(=O)c2ccc(C(=O)NCc3ccc(F)cc3)cc2)c(=O)n(-c2ccccc2)n1C	D1 antagonist -36 (no result: Epigenetic derep)
CCOC(=O)N1CCN(Cc2ccc(O)c3ncccc23)CC1	Epigenetic derep 4µM
Cc1ccc(S(=O)c2ccc(NC(=O)C3CC3)cc2C#N)cc1 (centres undefined)	D1 antagonist -31
COc1cccc(NC(=O)Nc2ccc3nc(N4CCN(C)CC4)cc(C)c3c2)c1	none
CC(C)OCCCNC(=O)Cc1ccc(NC(=O)N2CCCCc3ccccc32)cc1	TRHR PAM 35.5
O=C(NCCCN1CCCC1=O)c1cccc(NS(=O)(=O)c2ccccc2)c1	none (no result: Epigenetic derep)
CC(C)c1ccc(NC(=O)CN2C(=O)COc3ccc(S(=O)(=O)N4CCCCCC4)cc32)cc1	none
CCOc1ccccc1CN1CCN(C/C=C/c2ccc(OC)cc2)CC1CCO (centres undefined)	none
CCOC(=O)c1cnc2ccccc2c1Nc1cc(C(=O)O)ccc1C	TRHR PAM 37
CSc1ncc(C(=O)Nc2ccccc2C(F)(F)F)c(-c2ccccc2)n1	none
CSc1nc2cc(S(=O)(=O)N3CCOCC3)ccc2s1	none
COc1cccc(-n2c(SCC(=O)N3CCc4ccccc43)nc3c([nH]c4ccccc43)c2=O)c1	Epigenetic derep inconclusive
CCOc1cc(/C=N/Nc2nncc(-c3ccccc3)n2)ccc1O	none

Compound activity (PubChem)
